According to PMC4336329 (PLoS ONE, 2015):
About 14,000 (4.5%) of roughly 310,000 compounds showed an effect of 50% or more. Effects have a minus sign here. The list comes from a sample in which strong results are over-represented; it also holds similar structures and randomly drawn compounds.

These molecules were tested against human ether-à-go-go-related gene (hERG) potassium channel (human, UniProt Q12809) (assay: primary screen, population patch clamp on CHO cells stably expressing hERG; higher = less effect of the substance).
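Note: peak tail current of the secondary pulse compared with the same well before compound.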

Sequence of human ether-à-go-go-related gene (hERG) potassium channel (Q12809 whole entry, looked up): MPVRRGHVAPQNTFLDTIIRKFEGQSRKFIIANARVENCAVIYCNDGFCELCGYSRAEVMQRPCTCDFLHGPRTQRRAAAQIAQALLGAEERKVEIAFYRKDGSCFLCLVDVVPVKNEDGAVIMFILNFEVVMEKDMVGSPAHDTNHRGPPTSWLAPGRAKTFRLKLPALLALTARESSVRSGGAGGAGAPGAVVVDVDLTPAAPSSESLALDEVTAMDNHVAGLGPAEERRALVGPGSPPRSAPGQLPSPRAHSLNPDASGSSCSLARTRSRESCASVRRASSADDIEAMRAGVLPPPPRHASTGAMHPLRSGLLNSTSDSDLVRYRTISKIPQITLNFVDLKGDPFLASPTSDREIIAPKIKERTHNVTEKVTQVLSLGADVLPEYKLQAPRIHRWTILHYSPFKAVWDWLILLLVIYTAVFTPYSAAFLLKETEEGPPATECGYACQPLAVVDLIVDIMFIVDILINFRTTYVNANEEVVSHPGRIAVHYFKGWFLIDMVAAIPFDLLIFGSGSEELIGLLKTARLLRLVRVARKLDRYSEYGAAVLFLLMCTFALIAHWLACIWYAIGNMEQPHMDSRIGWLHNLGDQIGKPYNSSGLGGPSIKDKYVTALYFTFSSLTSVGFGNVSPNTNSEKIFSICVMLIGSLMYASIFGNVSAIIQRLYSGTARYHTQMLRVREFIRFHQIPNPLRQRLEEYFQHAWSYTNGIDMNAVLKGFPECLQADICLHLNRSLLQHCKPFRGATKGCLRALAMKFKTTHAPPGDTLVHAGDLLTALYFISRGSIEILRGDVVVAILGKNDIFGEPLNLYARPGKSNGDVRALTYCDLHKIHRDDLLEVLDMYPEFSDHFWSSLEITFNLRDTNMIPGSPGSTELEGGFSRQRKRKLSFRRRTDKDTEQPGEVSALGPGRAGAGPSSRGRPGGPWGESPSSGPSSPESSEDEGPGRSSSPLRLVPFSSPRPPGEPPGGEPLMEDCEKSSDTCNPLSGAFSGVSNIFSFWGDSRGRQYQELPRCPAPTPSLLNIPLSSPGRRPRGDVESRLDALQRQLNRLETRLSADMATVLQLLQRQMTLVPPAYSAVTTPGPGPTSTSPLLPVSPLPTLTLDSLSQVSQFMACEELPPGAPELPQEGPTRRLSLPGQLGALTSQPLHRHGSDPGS

Structure (SMILES) | hERG current change (%, negative = inhibition) at 10uM
CCOc1ccccc1NC(=O)COC(=O)CC(NC(N)=O)c1ccc(Cl)cc1 (centres unmarked) | -68.4%
O=C(O)C(=O)O.c1ccc(COc2ccc(OCCN3CCCCC3)cc2)cc1 | -70.2%
COc1ccccc1-n1cc(CN2CCN(CC=C(C)C)C(CCO)C2)cn1 (centres unmarked) | -13.7%
CCn1cc(C(=O)O)c(=O)c2cnc(N3CCN(C(=S)Nc4ccccc4C(F)(F)F)CC3)nc21 | 6.26%
CCOC(=O)c1[nH]c2ccc(OC)cc2c1NC(=O)c1nonc1C | 6.27%
Nc1nc(COC(=O)C2CC(=O)N(Cc3ccccc3Cl)C2)nc(Nc2ccccc2)n1 (centres unmarked) | -55.6%
CCOC(=O)C1=C(C)NC(=O)NC1c1cc(Br)c(O)c(OC)c1 (centres unmarked) | -2.71%
O=C(CSc1nncn1-c1cccnc1)N(c1ccccc1)c1ccccc1 | 4.28%
COc1ccccc1-c1nnc(C2CCN(S(=O)(=O)c3ccccc3[N+](=O)[O-])CC2)o1 | -45.2%
Cc1c(N=Cc2c(O)n(CCc3ccc(F)cc3)c(=O)[nH]c2=O)c(=O)n(-c2ccccc2)n1C | -61.9%
Cc1cc(N)n(-c2ccc(C(=O)O)cc2)n1.Cl | 13.6%
COc1cc(OC)c(-c2sc(Nc3ccccc3)n[n+]2-c2ccc(F)cc2)cc1OC.[Cl-] | -0.831%
CC(C)c1ccc(C2NC(=O)NC3=C2CCc2ccccc23)cc1 (centres unmarked) | -33.5%
O=C(CN1CCN(c2ccc(Cl)cc2)CC1)c1ccccc1 | -6.33%
COc1ccc2cc(C(=O)C3CCCN(Cc4ccccn4)C3)ccc2c1 (centres unmarked) | -66.2%
COc1ccc(C(=O)Nc2ncccc2C)cc1S(=O)(=O)N1CCCc2ccccc21 | 9.01%
CCN(Cc1ccccc1)C(=O)c1cccc(S(=O)(=O)N2CCN(c3ccccc3)CC2)c1 | -15.8%
OCCCc1nc2n(n1)C(c1ccccc1Cl)C=C(c1cccs1)N2 (centres unmarked) | -5.71%
COc1cccc(C(=O)Nc2ccc(-n3nncc3C(C)(C)C)cc2)c1 | -60.5%
COc1ccc(CCN(C)C(=O)C2CC(=O)N(Cc3ccc(C)cc3)C2)cc1OC (centres unmarked) | 0.405%
O=C(COc1coc(CN2CCN(c3ccccc3)CC2)cc1=O)NC1CCCCC1 | -46.1%
COc1cc(C)ccc1OCCCCNCc1ccccc1.O=C(O)C(=O)O | -0.752%
COc1ccc(CN2CCN(CC=C(C)C)C(CCO)C2)cc1Cn1cccn1 (centres unmarked) | -31.2%

Structure (SMILES) | hERG current change (%, negative = inhibition) at 10uM
COc1ccc(CCNC(=O)COc2ccc(N(C)S(=O)(=O)c3ccc(C)cc3)cc2)cc1 | 6.95%
CC(=O)/C(C[N+]1(C)CCCCC1)=N\O.[I-] | 16.4%
CCOc1ccc(NC(=O)CN(C)C(=O)c2cccnc2Sc2ccc(C)c(C)c2)cc1OCC | 0.0885%
CCCn1c(NC(=O)c2ccco2)nc2ccccc21 | 9.09%
O=C(c1cccc(Cl)c1)C1CCCN(C(=O)c2ccc3c(c2)OCO3)C1 (centres unmarked) | -34.1%
COc1cc(CC(C#N)(CO)c2nc3ccccc3[nH]2)ccc1OC(F)F (centres unmarked) | -18.9%
Cc1ccc(CN2CCN(Cc3ccc4cccc(F)c4n3)CC2CCO)cc1 (centres unmarked) | -68.6%
O=S(=O)(/N=C(/Nc1ccccc1)C(F)(F)F)c1ccccc1 | -20.7%
O=C(c1ccco1)N1CCN(c2ncnc3sc4c(c23)CCC4)CC1 | -56.6%
O=S(=O)(c1ccccc1)N1CCC(n2nnc3cc(F)ccc32)CC1 | -27.7%
CCOc1ccc(-c2csc(NC(=O)C3CCCO3)n2)cc1 (centres unmarked) | 4.35%
C=CCN1C(=O)C2C(C(=O)NC)C3C=CC2(O3)C1C(=O)NCc1ccc(OC)cc1 (centres unmarked) | 0.24%
Cn1cccc1-c1nc2ccc([N+](=O)[O-])cc2[nH]1 | 4.4%
CC(CCc1ccccc1)NCC(O)c1cccc([N+](=O)[O-])c1.Cl (centres unmarked) | -56.2%
COc1cc(/C=N/N2CCN(c3ccc(Cl)cc3)CC2)cc(OC)c1OC(C)=O | 9.63%
CCN1CCN(c2ccc(N3CCN(S(=O)(=O)c4ccc(C)c([N+](=O)[O-])c4)CC3)nn2)CC1 | -56.6%
Cc1cc(C(C)(C)C)cc(C)c1C(=O)O | 0.0126%
COc1ccc(C(=O)Nc2ccccc2N2CCOCC2)cc1S(=O)(=O)N1CCOCC1 | -17.8%
O=C(NCCN1CCOCC1)/C(=C/c1ccc(F)cc1)NC(=O)c1ccccc1 | -67.8%
O=C(N/C(=C/c1cccs1)C(=O)N1CCOCC1)c1ccco1 | -1.03%
Cl.OC(CNC1CCCC1)COc1ccccc1Br (centres unmarked) | 7.79%
Cc1cc(C)c(NC(=O)CSc2nnc(-c3ccncc3)n2Cc2ccco2)c(Cl)c1 | -52.7%
NC(=O)c1ccc[n+](CC(=O)c2cccc([N+](=O)[O-])c2)c1.[Br-] | 16.9%

Structure (SMILES) | hERG current change (%, negative = inhibition) at 10uM
COc1cc(/C=C/C(=O)NCc2cccnc2)cc(OC)c1OC | 0.841%
COc1cccc(C(=O)C2CCCN(C/C=C/c3ccccc3OC)C2)c1 (centres unmarked) | -68.4%
CCOC(=O)N1CCN(C(=O)COc2ccc3c(c2)C(=O)CC2(CCN(C(C)=O)CC2)O3)CC1 | -2.13%
CC(C)CCNC(=O)c1cc(-c2cccs2)nc2ccccc12 | 5.1%
CCN(C(=O)COC(=O)c1cn(-c2ccccc2)nc1-c1ccccc1)C1CCS(=O)(=O)C1 (centres unmarked) | -75.9%
COc1cc2c(-c3ccc4[nH]ccc4c3)c(-c3ccc(C#N)cc3)oc(=O)c2cc1OC | 20.9%
COc1ccccc1NNC(=O)C(O)(c1ccccc1OC)c1ccccc1OC | 20.2%
CCOc1ccc(CN2CCN(Cc3cccn3-c3ncccn3)CC2CCO)cc1 (centres unmarked) | -78.3%
COC(=O)CSc1nc2cc(C)cc(C)c2cc1C#N | 14.5%
Cc1cc(C)cc(NC(=O)C(=O)NCCc2c[nH]c3ccccc23)c1 | 14.9%
CCC(=O)c1ccc(OCC(=O)OCC(=O)N2CCc3ccccc3C2)cc1 | -24.8%
CN(C)CCCN(C(=O)c1ccc2c(c1)CCCC2)c1nc2c(F)cccc2s1.Cl | -70%
CCn1cc(C(=O)NCCCN2CCCC(C)C2)c(=O)c2cc(S(=O)(=O)N3CCOCC3)ccc21 (centres unmarked) | 14.6%
O=C(NC(=S)Nc1cccc(Cl)c1N1CCCCC1)c1cccs1 | 22.7%
COc1ccccc1NC(=O)C1CCN(C(=O)C2CC(=O)N(c3ccc(C)cc3)C2)CC1 (centres unmarked) | -9.15%
Cc1ccc(CN2CCN(Cc3c(C)nn(-c4ccc(F)cc4)c3C)CC2CCO)o1 (centres unmarked) | -34.6%
[O-]c1ccccc1-[n+]1c(-c2ccccc2)cc(-c2ccccc2)cc1-c1ccccc1 | -71.1%
Cc1ccc(-c2nc(CSCC(=O)N3CCN(C(=O)c4ccco4)CC3)c(C)o2)cc1 | -32.7%
c1ccc2sc(NC3=NCN(Cc4ccc5c(c4)OCO5)CN3)nc2c1 | 4.28%
CC1(C)O[C@@H]2C[C@H]3[C@@H]4CCC5=CC(=O)C=C[C@]5(C)[C@@]4(F)[C@@H](O)C[C@]3(C)[C@]2(C(=O)CO)O1 | 13.7%
Cc1nc(NCCc2ccc(S(N)(=O)=O)cc2)c2c3c(sc2n1)CCC3 | 8.64%
O=C(COc1ccc(Cl)cc1)NCCNC(=O)c1cnccn1 | 5.3%
CCOc1ccccc1-c1nnc(SCC(=O)NC2CC3CCC2C3)n1CC (centres unmarked) | -3.89%

Structure (SMILES) | hERG current change (%, negative = inhibition) at 10uM
COc1ccccc1NC(=O)c1ccc(C)c(S(=O)(=O)N2CCCCC2)c1 | -8.22%
Cc1cccc(OCC(O)Cn2c(NCc3cccnc3)nc3c2c(=O)[nH]c(=O)n3C)c1 (centres unmarked) | -9.46%
CCCOc1ccc(/C=N\NC(=O)CCc2n[nH]c(=O)[nH]c2=O)cc1OC | 2.51%
COc1ccc(CNC(=O)CN(Cc2ccccc2Cl)C(=O)c2csnn2)cc1 | -34.8%
CC(C)Cn1c2nc3ccccc3nc2c2c(=O)n(CCN3CCOCC3)cnc21 | -48.1%
Cc1cccc(N2CCN(C(=O)c3ccccc3SCC(=O)N3CCCC3)CC2)c1C | -34.7%
NS(=O)(=O)c1ccc(CCNc2nc(CN3CCCCC3)nc3sc4c(c23)CCC4)cc1 | -72.9%
Cc1cnc(C(=O)Nc2ccc(F)cc2)cn1 | -0.2%
COc1cc(/C=N/NC(=O)c2ccc(Cl)cc2)ccc1OCC(=O)N1CC(C)OC(C)C1 (centres unmarked) | -18.3%
COc1ccc(CCN(Cc2cc3cccc(C)c3[nH]c2=O)C(=O)NC2CCCCC2)cc1OC | -25%
Cc1cccc(C(=O)NCCN2CCCC2)c1.Cl | -0.337%
COc1ccc(C2CC(=O)c3cc(OC)c(OC)cc32)cc1OC (centres unmarked) | 20.7%
Clc1ccc(OCCCN2CCCCC2)c(Br)c1.O=C(O)C(=O)O | -70.7%
CC(=O)C(C(C)=O)C(c1ccccc1)c1nc2ccccc2[nH]c1=O (centres unmarked) | 14.1%
Cc1ccc(CS(=O)Cc2ccc(C(=O)NCc3ccccc3)o2)cc1 (centres unmarked) | 11%
CC(C)(C)CN1CCNC(=O)C1CC(=O)NC1Cc2ccccc2C1 (centres unmarked) | 4.08%
COc1ccc(/C=N\NC(=O)c2ccccc2)cc1COc1ccc(F)cc1 | -0.876%
Cc1ccc(CN2CCN(Cc3nc4ccccc4nc3C)CC2CCO)cc1 (centres unmarked) | -69.7%
CCOc1ccc(N2CC(C(=O)NCCc3ccc(S(N)(=O)=O)cc3)CC2=O)cc1 (centres unmarked) | 12.1%
CCS(=O)(=O)c1ccc2oc(Nc3cccc(OC)c3)nc2c1 | 9.78%
Cc1cc([N+](=O)[O-])nn1CC(=O)Nc1sc2c(c1C(N)=O)CCCC2 | 7.62%
CN(C)S(=O)(=O)c1cccc(-c2nn(-c3ccccc3)cc2/C=C(/C#N)C(=O)NCc2ccco2)c1 | -26.9%
Cc1ccc([N+](=O)[O-])cc1-c1ccc(/C=N/NC(=O)CN2CCOCC2)o1 | -38.9%
